About 79,000 compounds went through this panel and 15% of them were active in at least one assay; those are over-represented in the sample as a whole. A number with no mark means an inactive call. Activity calls are given as the source filed them. Rule as the data show it: active = growth inhibition above about 70%; inactive = the rest.
Tests used:
[1] = NCI Yeast Anticancer Drug Screen. Data for the rad50 strain (AID 155);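 also: 0% = growth of vehicle-only cultures of the same strain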; conditions: S. cerevisiae rad50 strain growth inhibition; at 50.0 µM; stronger effect = higher value
In short: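 DNA repair mutant yeast, compound exposure, growth read-out; inhibition is taken relative to vehicle.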

[2] = NCI Yeast Anticancer Drug Screen. Data for the mec2-1 strain (AID 157); conditions: S. cerevisiae mec2-1 strain, at 50.0 µM, stronger effect = higher value
In short: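 Strain: mec2-1 (DNA repair/cell cycle alteration). Compound exposure, then growth measured; inhibition expressed relative to vehicle.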

[3] = NCI Yeast Anticancer Drug Screen. Data for the sgs1 mgt1 strain (AID 161);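 also: 0% = growth of cultures given vehicle only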; conditions: S. cerevisiae sgs1 mgt1 strain, at 50.0 µM, stronger effect = higher value
In short: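 Inhibition of yeast growth, normalised to vehicle-treated controls, is reported for a strain bearing genetic alterations in DNA damage repair.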

[4] = NCI Yeast Anticancer Drug Screen. Data for the cln2 rad14 strain (AID 165);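 also: 0% = growth equal to vehicle treated cultures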; conditions: S. cerevisiae cln2 rad14 strain, at 50.0 µM, stronger effect = higher value
In short: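 Compounds are applied to the cln2 rad14 yeast strain, and growth is then compared with that of vehicle-treated cultures to give inhibition.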

[5] = NCI Yeast Anticancer Drug Screen. Data for the bub3 strain (AID 167); conditions: S. cerevisiae bub3 mutant strain, at 50.0 µM, stronger effect = higher value
In short: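 In this screen, a yeast mutant lacking normal mitotic checkpoint function is challenged with compound. Relative growth versus vehicle gives the inhibition value.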

[6] = NCI Yeast Anticancer Drug Screen. Data for the mlh1 rad18 strain (AID 175); conditions: S. cerevisiae mlh1 rad18 strain growth inhibition; at 50.0 µM; stronger effect = higher value
In short: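 Read-out is yeast growth inhibition, calculated against vehicle-only controls. The compound was applied to a strain engineered with DNA damage repair alterations.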

SMILES | growth inhibition [1] [%] | growth inhibition [2] [%] | growth inhibition [3] [%] | growth inhibition [4] [%] | growth inhibition [5] [%] | growth inhibition [6]
Cc1ccccc1N(CCC#N)C1=NN(C(=O)CC(=O)Nc2ccc(Cl)cc2)C(c2ccccc2)C1 (stereo unspecified) | 6.35 | -9.05 | -0.2 | 15 | -16.1 | -5.35%
S=C(N/N=C\c1ccccc1)Nc1ccccc1 | 6.65 | -1.05 | -8.2 | 8.65 | 10.8 | 14.9%
CCCCN(CCCC)CC(=O)NC(N)=O | 4.6 | 0.9 | -6.95 | -2.8 | 10.3 | -6.8%
NC(=S)NNC(=O)c1cccs1 | -9.9 | -10.2 | 22.6 | 3.35 | 7.05 | 9.75%
Nc1ccc2c(c1)NCC2 | -27.6 | -45.7 | -17.1 | 12.1 | -14.9 | -16.6%
O=C(O)CCC1(C(=O)O)NCCc2c1[nH]c1ccccc21 (stereo unspecified) | 8.1 | 11.8 | 5.1 | 8.55 | 7.9 | 12.6%
O=C(O)C12CC3(C(=O)O)CC(C(=O)O)(CC(C(=O)O)(C1)C3=O)C2=O | -11.3 | 13.4 | -24.4 | -4.15 | -28.1 | 17.3%
CC1=C(CCC#N)C(=O)C(CCC#N)C(C)(C)C1 (stereo unspecified) | 0.15 | -8.65 | -16.6 | -29.6 | -2.75 | -7.9%
C=CCC(O)c1ccc2c(c1)OCO2 (stereo unspecified) | -1 | 13.3 | -9.8 | -40 | -4.25 | 10.1%
c1ccc(CCn2c(-c3ccccn3)nc3ccccc32)nc1 | 13.2 | -4.25 | 18.1 | -24.5 | 15.5 | 7.95%
C/C(=N\N=C(/C)c1ccc(Br)s1)c1ccc(Br)s1 | -42.5 | -35 | -23.7 | -18.3 | -12.8 | -28.1%
Cc1ccc(S(=O)(=O)OCC2C(COS(=O)(=O)c3ccc(C)cc3)C3CCC2C2C3C3C2C2(C)C(=O)C3(C)C(c3ccccc3)=C2c2ccccc2)cc1 (stereo unspecified) | 0.35 | -5.2 | 4.2 | -5.7 | -5.5 | 12.3%
O=C(c1ccc(Cl)s1)C(Cl)C(Cl)c1ccc(Cl)s1 (stereo unspecified) | -20.5 | -2.4 | 1.2 | -12.4 | 29.6 | -3.55%
CCCCCCCCCCCC(=O)OC(COC(N)=O)COc1ccc(Cl)cc1 (stereo unspecified) | -34.2 | -59.5 | -18.9 | 0.3 | -10.2 | -46.4%
Cc1ccc(SCc2ccc(Cl)cc2)nn1 | 4.05 | 0.3 | -1.65 | -13.8 | 26.8 | -5%
CN1CCC2(CC1)C(=O)N(N1CCCCCC1)C(=O)N2c1ccccc1 | 26.2 | 4.85 | -0.95 | 4.5 | 4 | 15.5%
CC(C)=C(CSC#N)S(=O)(=O)c1ccc(C)cc1 | 0.45 | 14.2 | 7.1 | -5.1 | 36.9 | 14.7%
O=c1[nH]c(=O)n(C2CC3OCC3O2)cc1F (stereo unspecified) | -14.2 | 35.7 | -9.05 | 20.1 | -13.5 | 11.2%
O=C(NCC(F)(F)C(F)(F)C(F)(F)C(F)(F)C(F)(F)C(F)(F)C(F)(F)F)Oc1ccccc1 | 39.2 | 3.3 | 26.7 | 9.45 | -2.05 | 3.35%
O=C1c2ccccc2C(=O)N1CCOCCOCCN1C(=O)c2ccccc2C1=O | -8.15 | -6 | -17 | -20.7 | -2.7 | 20.4%
C[n+]1c(-c2ccc(/C=N/NC(=O)c3cc(O)c(C(=O)N/N=C/c4ccc(-c5cn6ccccc6[n+]5C)cc4)cc3O)cc2)cn2ccccc21 | -31 | -13.5 | -15.7 | -39.5 | -31.9 | -10.5%

SMILES | growth inhibition [1] [%] | growth inhibition [2] [%] | growth inhibition [3] [%] | growth inhibition [4] [%] | growth inhibition [5] [%] | growth inhibition [6]
CCCCCCCCCCCCCCCCCC(=O)N/N=C/c1ccc(Cl)cc1 | -6.2 | -8.95 | -11.6 | -15.4 | -2.85 | -25.1%
Nc1ncnc2nc[nH]c12 | -8.7 | -6.7 | 13.9 | -24.7 | -12.1 | -5.7%
CN(C)c1ccc(/C=N/N=C2\C(=O)Nc3c(Cl)cc(Cl)cc32)cc1 | 25.2 | -0.25 | 56.8 | 43.1 | 43.5 | 78.8% (active)
OC1(c2ccccc2)C=C(c2ccccc2)C=C(c2ccccc2)O1 (stereo unspecified) | -5.95 | 10.7 | -1.05 | 0.9 | 8.05 | -2.55%
CCOC(=O)N/N=C(\C)c1ccc(OC)cc1 | 17.8 | 21.9 | 20.1 | 11.3 | 34.9 | 19.1%
N#CC1CC=CCN1CCc1ccccc1 (stereo unspecified) | -9.5 | -5.75 | -4.95 | 42.5 | 20.7 | 7.5%
CC(=O)NNC(=S)/N=C\c1c(O)c2ccccc2oc1=O | -50.5 | -45.6 | -34.2 | -13.2 | -38.5 | -37.9%
O=C(/C(=C(/Br)I)c1ccccc1)c1ccccc1 | -13.8 | 16 | 26.6 | 14.1 | 42.6 | 28.4%
C/C=C/[C@@]1(OC(=O)c2ccccc2)C[C@@H]2CCCC[C@@H]21 | 35.4 | 11.1 | 37.4 | 23.3 | 12.9 | 31.6%
Oc1ccc2ccccc2c1C(c1cccc2ccccc12)N1CCCCC1 (stereo unspecified) | 16.1 | 1.4 | 9.7 | 3.2 | 16.1 | 53.8%
COC(=O)[C@]1(C)OP(OC)(OC)(OC)O[C@]1(C)C(=O)OC | -3.4 | -10.2 | 3.25 | -40.5 | -2.15 | -1.6%
CC(C)/C(Cl)=N\OC(NC(=O)P(=O)(c1ccccc1)c1ccccc1)(C(F)(F)F)C(F)(F)F | 58.5 | 52.2 | 50.8 | 65.5 | 52.4 | 60.9%
CCC(=O)N1C(=O)OCC1C(C)C (stereo unspecified) | -2.8 | -21.4 | -22.3 | 13.1 | -9.35 | 14.8%
O=[N+]([O-])c1ccc(N=Nc2c(O)[nH]c3ccc(Br)cc23)c([N+](=O)[O-])c1 | 9.75 | -21.2 | 2.15 | -23.1 | -20.6 | 5.5%
Cc1csnn1 | -12.7 | -17.9 | 8.5 | -1.4 | -1.6 | -21.6%
CCOC(OCC)C(N)C(=O)O (stereo unspecified) | 6 | 23.7 | 1.4 | -19.3 | 10.8 | -15%
CC1c2[nH]c3ccccc3c2CC1C(=O)O (stereo unspecified) | 10.3 | 12.6 | 5.25 | -13.2 | -9.8 | -5.35%
Cc1ccc(S(=O)(=O)Oc2c(Br)cc(-c3ccccc3)cc2Br)cc1 | 27.9 | 3.4 | 13.5 | 6.65 | -12.4 | 18.6%
C1=NN=C2C=C3CCc4ccccc4C3CC12 (stereo unspecified) | 7.45 | 7.25 | -1.2 | -16.9 | -15.9 | 18.6%
CCCCCCCCCCCCCCCC(=O)N=C(C(N)=O)C(N)=O | 4.25 | -35 | -14.7 | -54 | -22.6 | -19.9%

Source: PubChem BioAssay (NCI)
